High-throughput results deposited in PubChem BioAssay by Broad Institute.
Compounds with a hit are over-represented: about 3.7% of the library has one in this group of screens.
esBAF inh: inhibitors of esBAF chromatin remodeling in mouse ES cells. Bmi1-luciferase knock-in reporter, 24 h; 100% = twice the neutral-well signal. reporter increase, % at 12.5 µM. actives 2% (n = 350,000). AID 602393; in the data active = activation above about 40%; inconclusive = no clear call, values can overlap the other calls;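 note: 0% = median of the plate's neutral control wells and 100% = double that signal; a rise in the Bmi1 reporter signal indicates esBAF inhibition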
Wnt bcat act: activators of Wnt/beta-catenin signaling; Wnt/beta-catenin reporter cell assay, activator, plate reader; activation, % at 9.35 µM; actives 1.2% (n = 300,000); AID 743398; in the data active = activation above about 30%, passing the limit was not always enough; inconclusive = no clear call, values can overlap the other calls;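 note: 0% = neutral control wells and 100% = positive control wells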
Ecoli rRNA inh: inhibitors of bacterial rRNA selective over humanized ribosomes; AID 720706; E. coli WT GFP vs humanized-ribosome RFP mutants, fluorescence, 24 h; active compounds read low; DMSO median 0, no signal -100; actives 1.6% (n = 350,000); GFP signal change (wild-type ribosome), % (test concentration not listed);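 active = significant combined selectivity score with lowered wild-type GFP, culture density cut under 30%, mutant RFP and density less affected; inactive = any of these conditions unmet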
MLL AF4-AF9 inh: MLL-AF4/AF9 protein interaction inhibition. P42568. AlphaScreen, biotin-AF4 peptide binding to FLAG-AF9. inhibition, % at 10 µM. actives 0.47% (n = 350,000);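 active = every replicate reaching a set inhibition limit, whatever the replicate mean, cut at about 25% in these data; inconclusive = mean inhibition reaches that limit but some replicates miss it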;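 note: 0% = plate neutral control median and 100% = total signal loss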
Target sequence (P42568 whole entry, looked up): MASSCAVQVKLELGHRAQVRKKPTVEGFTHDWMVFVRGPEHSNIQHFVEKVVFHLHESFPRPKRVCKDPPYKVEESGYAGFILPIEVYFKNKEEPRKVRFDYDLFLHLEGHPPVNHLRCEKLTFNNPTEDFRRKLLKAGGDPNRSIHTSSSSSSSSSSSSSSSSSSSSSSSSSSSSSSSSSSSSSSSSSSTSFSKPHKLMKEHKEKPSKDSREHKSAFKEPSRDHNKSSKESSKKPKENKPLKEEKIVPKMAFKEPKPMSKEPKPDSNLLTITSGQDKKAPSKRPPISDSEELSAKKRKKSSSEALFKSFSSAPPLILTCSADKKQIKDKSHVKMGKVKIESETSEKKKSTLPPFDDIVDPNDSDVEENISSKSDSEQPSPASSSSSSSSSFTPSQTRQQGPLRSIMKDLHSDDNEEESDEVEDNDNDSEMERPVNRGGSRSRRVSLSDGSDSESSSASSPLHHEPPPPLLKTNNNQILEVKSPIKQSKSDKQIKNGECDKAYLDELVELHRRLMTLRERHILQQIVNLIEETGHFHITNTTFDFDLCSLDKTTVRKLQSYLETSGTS
MITF act: activators of MITF-driven TRPM1 promoter activity in SK-MEL-5 cells | SK-MEL-5 TRPM1-promoter luciferase, 24 h; % of positive control, neutral wells = 0 | activation, % at 12.5 µM | actives 0.75% (n = 300,000) | AID 588334;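 active = mean activation of at least 80% with every replicate also reaching 80%; inconclusive = mean reaches 80% but some replicate falls short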;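 note: 0% = neutral control wells and 100% = parthenolide positive control wells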
The depositor's hits bear a star; ? = inconclusive; nt = not tested or not shown.

SMILES | esBAF inh | Wnt bcat act | Ecoli rRNA inh | MLL AF4-AF9 inh | MITF act
CC1CN(C2=NC(=O)/C(=C3/C(=O)N(Cc4ccc(F)cc4)c4ccccc43)S2)CC(C)O1 (configuration not stated) | nt | -2 | 11 | 5 | nt
Clc1ccc(-c2nnc(N3CCCC3)nn2)cc1 | -26 | 35* | nt | nt | nt
COc1ccc(NC(=O)Nc2ccc3c(c2)[C@H]2C[C@H](CC(=O)NCC4CC4)O[C@@H](CO)[C@H]2O3)cc1 | 4 | nt | 2 | -1 | nt
O=C(N/N=C/c1ccc([N+](=O)[O-])cc1)c1cc(-c2ccc3c(c2)OCO3)n[nH]1 | nt | 1 | -2 | 6 | -6
Cc1ccc(OCCCn2c(=O)sc3ccccc32)cc1 | 15 | nt | nt | nt | 31
CCCCn1nc(C(=O)O)ccc1=O | -3 | -4 | nt | nt | -9
Cc1ccc(C(=O)NCC(=O)N2CCCC(C(F)(F)F)C2)s1 (configuration not stated) | nt | 3 | 7 | 2 | 16
O=C(Nc1ccc(Cl)cc1)N1CCc2ccccc2C1 | 48* | -1 | -28 | -2 | 72
CCOc1ccc(Nc2nc(N)c([N+](=O)[O-])c(N3CCN(C)CC3)n2)cc1 | -3 | 1 | 7 | 4 | 5
Cc1ccccc1NC(=O)c1onc2c1CCCC2 | 27 | 0 | nt | nt | 75
Cc1cc(=O)[nH]c(N/N=C/CCc2ccccc2)n1 | nt | -1 | -27* | -3 | -6
CN(C)c1ccc(C(=O)/C=C/c2cccnc2)cc1 | 63* | -1 | 2 | -2 | 2
Fc1ccc(CNc2ccn3nc(-c4ccccc4)cc3n2)cc1 | 64* | -2 | -42 | -7 | nt
Cc1ccc(OCc2cc(C(=O)N3CCCCCCC3)no2)cc1C | 32 | 7 | -15 | -2 | 37
CC(C)(C)C1CCC2(CC1)SCC(=O)N2c1ccccc1 (configuration not stated) | 6 | -1 | 4 | 0 | -3
CN1C(=O)c2cc(NC(=O)c3ccc(F)cc3)ccc2OC[C@H]2O[C@@H](CC(=O)O)CC[C@H]21 | -4 | nt | 4 | -1 | nt
O=c1cc(-c2ccccc2Cl)oc2ccc([N+](=O)[O-])c(O)c12 | 6 | 1 | 1 | -1 | -5
Oc1ccccc1N=N/C(=N/Nc1ccccc1O)c1ccccc1 | 8 | 4 | -2 | -3 | 1
Cc1ccc(Nc2nc(COC(=O)C3CC3)cs2)cc1 | 49* | 8 | -29 | 6 | ?
N/C(=N\OC(=O)Cc1cccs1)c1ccc(Cl)cc1 | 81* | 34* | 1 | 3 | 79
O=C(Cc1ccccc1[N+](=O)[O-])NCc1ccc(Cl)cc1 | nt | nt | nt | nt | 29
COC(=O)[C@]1(C)N[C@H](CN(C)S(=O)(=O)c2ccc(OC(F)(F)F)cc2)[C@@H]2C(=O)N(Cc3ccccc3)C(=O)[C@@H]21 | -1 | -3 | -21* | 3 | 0
O=C(c1ccc2ccccc2c1O)N1CCCCC1 | 56* | -4 | -5 | 10 | nt
CCCCC(CC)C(=O)Nc1ccc(Nc2ccccc2)cc1 (configuration not stated) | 1 | nt | nt | nt | 14
O=C(NCc1ccc(Cl)cc1)c1cccc(S(=O)(=O)N2CCCC2)c1 | 4 | 4 | -19* | -2 | -11
SMILES | esBAF inh | Wnt bcat act | Ecoli rRNA inh | MLL AF4-AF9 inh | MITF act
COc1ccc(/C=N/Nc2ccccn2)cc1OC | nt | 0 | 8 | 4 | nt
Cc1ccc(NC(=O)NCCN2CCCCC2)cc1Cl | 7 | -1 | -5 | 26* | -6
COc1ccccc1-c1cc(C(=O)NC(C)C)no1 | 52* | 16 | -17 | 5 | 39
COc1ccc(S(=O)(=O)N(C)C[C@@H]2Oc3ncc(-c4ccncc4)cc3C(=O)N([C@@H](C)CO)C[C@H]2C)cc1 | -2 | nt | -8 | 1 | nt
COc1cc(OC)c2c(-c3cccc(-c4ccc(O)cc4)c3)cc(=O)oc2c1 | 0 | -1 | -24* | -1 | -35
CCOC(=O)C1=C(O)/C(=C/c2cn(CC(=O)NCC3CCCO3)c3ccccc23)SC1=Nc1ccc(C)cc1 (configuration not stated) | nt | nt | nt | nt | -88
COC(=O)N/N=C/c1ccc(OS(=O)(=O)c2ccc(C)cc2)c(OC)c1 | nt | 4 | -28* | nt | 0
Cc1cccc(OCc2nnc(SCC(=O)Nc3nccs3)o2)c1 | 0 | 4 | -41* | -4 | -6
O=C(Nc1ccc(N=Nc2ccccc2)cc1)c1ccccc1Cl | nt | nt | nt | nt | 121*
COC(=O)c1ccc(NN=Nc2ccc(C)cc2)cc1 | nt | nt | nt | nt | 15
COc1cc(NC(=O)c2ccccc2)c(OC)cc1NC(=O)CN1CCCCC1 | 3 | nt | nt | nt | -3
NC(=O)C1CCN(c2oc(-c3ccccc3F)nc2S(=O)(=O)c2ccc(Cl)cc2)CC1 | -2 | -1 | nt | nt | -2
C=CCNC(=S)N1CCc2c([nH]c3ccccc23)C1C (configuration not stated) | 3 | -3 | -33* | 6 | -8
O=C(CSc1nnc(Nc2ccccc2F)s1)Nc1cccc(S(=O)(=O)N2CCCCC2)c1 | 43* | 20 | nt | nt | 30
O=C(Nc1ccccn1)c1ccc(Br)s1 | 48* | 0 | -8 | 0 | nt
c1ccc2[nH]c(SCC3CCCCO3)nc2c1 (configuration not stated) | nt | 40* | -8 | -3 | 87*
O=C(Cc1cccc(F)c1)Nc1ccc2c(c1)CCC2 | 34 | -2 | 0 | -3 | 40
O=C(NC(=S)Nc1nc(-c2ccc([N+](=O)[O-])cc2)cs1)c1ccco1 | 54* | 18 | 8 | -1 | 23
C[C@@H]1CCCCO[C@@H](CN(C)Cc2ccc(Cl)c(Cl)c2)[C@H](C)CN([C@H](C)CO)C(=O)c2cc(N(C)C)ccc2O1 | 5 | nt | -4 | 61* | nt
C/C(=N\NC(=O)CSCc1ccccc1Cl)c1cc(O)ccc1O | nt | -2 | -26 | 25* | 15
C/C(=N\NC(=O)c1c(Cl)cnn1C)c1cccc(NC(=O)c2ccc(C)cc2)c1 | 34 | 6 | -5 | 0 | 24
CCOC(=O)c1sc(NC(=O)c2ccc(C)o2)nc1C | 62* | nt | nt | nt | 11
Cc1cnc(=O)[nH]c1SCc1ccc([N+](=O)[O-])cc1 | -1 | 1 | -3 | 4 | -8
Cc1cc(NC(c2ccc(Cl)cc2)c2ccc3cccnc3c2O)no1 (configuration not stated) | -50 | -2 | nt | nt | -78
Nc1nc(CSc2ccccn2)nc(Nc2ccccc2)n1 | 52* | 43* | nt | nt | 152*
CC(C)C(=O)Nc1cccc(-c2cnc3ccccc3n2)c1 | 33 | nt | nt | nt | ?
FC(F)(F)c1cnc(-c2cnc(-c3cccnc3)nc2)c(Cl)c1 | nt | ? | 8 | -11 | 106*
